Screening data: PubChem BioAssay, several laboratories
CCHF vOTU inh-1 – blocks the CCHF virus ovarian tumor domain protease; CCHFV vOTU protease, Pep-AMC fluorescence; inhibition, % at 11.5 µM; 370,000 compounds, 0.55% hits
Sa ugtP lethal – compounds lethal to S. aureus RN4220 ugtP deletion mutant; 330,000 compounds, 0.54% hits; OD600 growth, 16 h; growth inhibition, % (concentration not given with the values); in the data active = growth inhibition above about 68%
SSB-PriA inh – inhibitors of Klebsiella pneumoniae PriA binding to SSB C-terminal tail; inhibition, % at 33 µM; 430,000 compounds, 0.6% hits; AlphaScreen SSBct-PriA binding, biotinylated peptide; in the data active = inhibition mostly above about 37%, no sharp cut-off; inactive = mostly below about 20%
VHR inh abs – inhibitors of human VHR1 phosphatase (DUSP3); recombinant VHR phosphatase, pNPP absorbance; AID 1654; 290,000 compounds, 0.52% hits; P51452; inhibition, % at 13.3 µM; in the data active = inhibition above about 50%
Target sequence (P51452 whole entry, looked up): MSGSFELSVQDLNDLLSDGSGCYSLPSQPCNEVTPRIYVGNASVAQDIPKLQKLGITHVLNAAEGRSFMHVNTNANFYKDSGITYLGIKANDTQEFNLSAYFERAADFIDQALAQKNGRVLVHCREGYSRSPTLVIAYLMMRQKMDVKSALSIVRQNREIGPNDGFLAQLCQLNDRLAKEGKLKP
Sa RN4220 lethal – S. aureus RN4220 growth inhibition; inhibition, % (concentration not given with the values); OD600, 16 h; 330,000 compounds, 0.33% hits; AID 1259311; in the data active = inhibition above about 85%
CCHF vOTU inh-2 – confirmation of CCHF virus vOTU protease inhibitors. shares compounds with CCHF vOTU inh-1. Recombinant CCHFV vOTU, Pep-AMC fluorescence. inhibition, % at 11.5 µM. 1,900 compounds, 17% hits. AID 686976
A number is an active result; – = inactive; · = not tested or not shown; ! = a repeat was not active. In the library only some 1.5% were active in any assay of this set; here they are far more common. Rule as the data show it, unless noted: active = inhibition above about 30%; inactive = the rest.

SMILES	CCHF vOTU inh-1	Sa ugtP lethal	SSB-PriA inh	VHR inh abs	Sa RN4220 lethal	CCHF vOTU inh-2
CCCN(CC(=O)Nc1ccccc1C)C(=O)C1CCN(S(=O)(=O)c2ccc3c(c2)OCCO3)CC1	35	–	–	·	–	–
CN(C1=CC(=O)c2ccccc2C1=O)c1ccccc1	·	·	–	·	·	·
COc1ccc(NC(=S)Nc2ccc3nc(C)c(C)nc3c2)cc1	–	–	–	–	–	·
Cc1nnc(N/N=C/c2cccc(OCc3ccc(Cl)c(Cl)c3)c2)n1N	103	·	·	–	·	–
O=S(=O)(c1ccc(Cl)cc1)N1CCCC(c2nnc(COc3ccccc3)o2)C1 (stereo not given)	·	·	–	·	·	·
CCOC(=O)c1ccc(NC(=O)CS(=O)(=O)c2ccccc2)cc1	·	·	–	·	·	·
Cc1ccc2ccc3cccnc3c2n1	–	·	50.3	·	·	·
CC(C)C[C@H]1CN([C@@H](Cc2ccc(O)cc2)CN2CCCC2CN2C(=S)NC[C@@H]2Cc2ccccc2)C(=S)N1CC1CCCCC1 (stereo not given in full)	30	·	·	·	·	–
COc1ccc(C[C@](C)(O)CNS(=O)(=O)/C=C/c2ccc(C)cc2)cc1	·	·	–	·	·	·
O=C(O)CC1S/C(=N/N=C/c2ccc(-c3ccccc3[N+](=O)[O-])o2)NC1=O (stereo not given)	36	·	·	–	·	–
COC(=O)[C@]12C[C@H](CC(=O)NCc3cccc(C(F)(F)F)c3)C(=O)N(Cc3ccc(Cl)cc3Cl)C1=C[C@H](C(C)(C)C)O[C@@H]2C	32	·	·	·	·	–
Cc1ccccc1-c1cc(=O)c2c(O)cccc2o1	35	–	–	–	–	–
S=C(Nc1ccc2nsnc2c1)N1CCCCCC1	36	–	–	–	–	97
COC1=C(Nc2ccc(OC)cc2)C(=O)c2ccccc2C1=O	59	–	–	–	–	–
N#CCCN(C(=O)COC(=O)CCc1c[nH]c2ccccc12)c1ccccc1	36	–	–	·	–	–
CC(C)C[C@H]1CN([C@@H](Cc2ccc(O)cc2)CN2CCC[C@@H]2CN2C(=S)NC[C@@H]2Cc2ccccc2)C(=S)N1CC1CCCCCC1	–	·	·	·	·	·
Cn1nc(-c2ccc(F)cc2)cc1C(=O)NC[C@]1(O)CCOc2ccccc21	·	·	–	·	·	·
O=C1CCCN1Cc1cn(C2CN(S(=O)(=O)CCCOc3ccccc3)C2)nn1	·	·	–	·	·	·
O=C(Nc1ccc(Cl)cc1C(=O)c1ccccc1Cl)c1ccc2c(c1)OCO2	·	·	–	·	·	·
O=c1oc2ccccc2c(Nc2cc3ccccc3cc2O)c1[N+](=O)[O-]	30	–	–	–	–	–
COc1ccc(CCNc2nccn(-c3ccccc3OC)c2=O)cc1OC	·	·	–	·	·	·
O=C(NCc1cncc(-c2ccsc2)c1)C1c2ccccc2Oc2ccccc21	·	·	–	·	·	·
O=C(NC(c1ccc(F)cc1)c1ccc2ccccc2n1)C1CCN(CCOc2ccc(F)cc2)CC1 (stereo not given)	32	·	·	·	·	–
COc1ccc(O)c(C(c2c(C)[nH][nH]c2=O)c2c(C)[nH][nH]c2=O)c1	84.2	·	–	–	·	–
O=S(=O)(C1CC1)N1CCN(c2cc(C(F)(F)F)ncn2)CC1	·	·	–	·	·	·
SMILES	CCHF vOTU inh-1	Sa ugtP lethal	SSB-PriA inh	VHR inh abs	Sa RN4220 lethal	CCHF vOTU inh-2
COc1ccc(-c2cc(OCC(=O)Nc3ccc(OC)c(OC)c3)c3ccccc3n2)cc1	·	·	–	·	·	·
O=C(Cn1cc(S(=O)(=O)Cc2ccccc2F)c2ccccc21)NCc1ccc2c(c1)OCO2	·	·	–	·	·	·
C[C@@H]1CCCCO[C@H](CN(C)Cc2ccc(Cl)c(Cl)c2)[C@H](C)CN([C@@H](C)CO)C(=O)c2cc(NC(=O)Nc3ccc(F)cc3)ccc2O1	30.7	·	·	·	·	–
Cc1cc(C(=O)NC2CCC(Oc3ncc(F)cn3)CC2)c(C)o1 (stereo not given)	·	·	–	·	·	·
NC(=NOC(=O)c1ccccc1Br)c1cccc([N+](=O)[O-])c1	·	–	–	·	–	·
OCCN(Cc1cccnc1)Cc1ccccn1	–	·	42	·	·	·
COC(=O)c1nn(-c2ccccc2)c2nnc(Cc3ccc(C)cc3)c(=O)n12	32	–	–	–	–	–
Nc1nonc1-n1nnc(C(=O)NN=Cc2ccc(Br)cc2)c1CSC1=NCCS1	·	·	–	·	·	·
CC1=NN(c2ccccc2)C(=O)C1N=Nc1ccc(C)cc1 (stereo not given)	·	–	·	–	–	·
O=C(Nc1ccccc1Cl)c1c(F)c(F)c(F)c(F)c1F	–	–	–	·	–	·
c1ccc2c(c1)NCC1CCCN21 (stereo not given)	37	–	–	–	–	–
Cc1[nH]n(-c2ccccc2)c(=O)c1C(c1ccc(C(=O)O)cc1)c1c(C)[nH]n(-c2ccccc2)c1=O	71	–	–	–	–	–
COC(=O)CS[C@H]1CCN(C(=O)c2ccccc2F)C1	·	·	–	·	·	·
Cc1ccccc1OCC(=O)N1N=C(C(F)(F)F)CC1(O)C(C)(C)C (stereo not given)	33.5	–	–	–	–	–
FC(F)(F)c1cc(CO[C@@H]2CCCN[C@@H]2c2ccccc2)cc(C(F)(F)F)c1	33	·	–	·	·	–
O=C1NNC(c2ccccc2)=N/C1=C\c1ccccc1Cl	54	–	–	–	–	43
CCCCN(C=O)c1c(CC)nc2c(OCC(=O)C(C)(C)C)cccn12	32	·	·	·	·	–
CCOC(=O)c1sc(NC(=O)CCCN2C(=O)c3cccc4cccc(c34)C2=O)nc1C	·	·	–	·	·	·
CC1(C)Cc2cccc(OCC(=O)NCC3CCS(=O)(=O)C3)c2O1 (stereo not given)	·	·	–	·	·	·
Cc1[nH]n(-c2ccccc2)c(=O)c1C(C[N+](=O)[O-])c1ccc(Br)cc1 (stereo not given)	–	–	–	–	–	·
CC(C)c1nc(S(=O)(=O)NCC2(O)Cc3ccccc3C2)cn1C	·	·	–	·	·	·
COC(=O)Nc1ccc(S(=O)(=O)N2CCC(C(=O)N3CCC(C)CC3)CC2)cc1	42	–	–	–	–	–
CC1CCC/C(=N\NC(=O)COc2ccc(Cl)cc2Cl)C1 (stereo not given)	–	·	·	–	·	·
CC(C)Cc1ccc(C(C)C(=O)Nc2ccc(O)cc2)cc1 (stereo not given)	30	–	–	–	–	–
Cc1cc(=O)n2c(-c3ccc(NS(C)(=O)=O)cc3)csc2n1	·	·	–	·	·	·
CCOc1ccc(NC(=O)NCC#CCN(C)C)cc1	·	·	–	·	·	·
Cc1ccc(S(=O)(=O)N2CCC(c3nnc(-c4ccco4)s3)CC2)cc1	·	·	–	·	·	·
CS(=O)(=O)c1nc2ccccc2n1Cc1ccc(Cl)c(Cl)c1	·	·	–	·	·	·
Cc1ccc(S(=O)(=O)CCC(=O)NCCN2C(=O)S/C(=C\c3ccccc3)C2=O)cc1	40	–	–	–	–	–
COC(=O)C1=C(C)N(Cc2ccc(C(F)(F)F)cc2)C(=NCc2ccc(OC)cc2)NC1c1ccccc1 (stereo not given)	30	·	·	·	·	–
